According to PubChem BioAssay AID1159580 (chemical genetic matrix, 2015):
Hit rate of the full screen: of about 5,500 compounds, about 2,000 (36%) were called active. Not shown: some 18% with an inconclusive outcome. Some of the results follow. A number with no mark means an inactive call. Rule as the data show it: active = normalized growth mostly below about 0.91 (no sharp cut-off); inconclusive = no clear call, values can overlap the other calls; inactive = mostly above about 0.92.

Experiment: chemical genetic growth profiling, strain panel (AID 1159580);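 also: tested at 20 µM; growth read once vehicle control cultures reached saturation at 30 °C; 1 = growth at the plate median or of vehicle wells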
Conditions: S. cerevisiae deletion strains, growth OD
[1] = locus YAR019C, strain CDC15, stronger effect = lower value
[2] = locus YBL105C, strain PKC1, stronger effect = lower value
[3] = locus YBR135W, strain CKS1, stronger effect = lower value
[4] = locus YBR136W, strain MEC1, stronger effect = lower value
[5] = locus YBR160W, strain CDC28, stronger effect = lower value
[6] = locus YDL017W, strain CDC7, stronger effect = lower value
[7] = locus YDL028C, strain MPS1, stronger effect = lower value
[8] = locus YDL101C, strain DUN1, stronger effect = lower value
[9] = locus YDL108W, strain KIN28, stronger effect = lower value
[10] = locus YDL132W, strain cdc53, stronger effect = lower value
[11] = locus YDL214C, strain PRR2, stronger effect = lower value
[12] = locus YDR052C, strain DBF4, stronger effect = lower value
[13] = locus YDR054C, strain cdc34, stronger effect = lower value
[14] = locus YDR226W, strain ADK1, stronger effect = lower value
[15] = locus YDR477W, strain SNF1, stronger effect = lower value
[16] = locus YER123W, strain YCK3, stronger effect = lower value
[17] = locus YER133W, strain GLC7, stronger effect = lower value
[18] = locus YFL009W, strain cdc4, stronger effect = lower value
[19] = locus YFL029C, strain CAK1, stronger effect = lower value
[20] = locus YFR003C, strain YPI1, stronger effect = lower value
[21] = locus YFR019W, strain FAB1, stronger effect = lower value
[22] = locus YFR028C, strain CDC14, stronger effect = lower value
[23] = locus YGR040W, strain KSS1, stronger effect = lower value
[24] = locus YGR052W, strain FMP48, stronger effect = lower value
[25] = locus YGR092W, strain DBF2, stronger effect = lower value
[26] = locus YHR030C, strain SLT2, stronger effect = lower value
[27] = locus YHR079C, strain IRE1, stronger effect = lower value
[28] = locus YHR082C, strain KSP1, stronger effect = lower value
[29] = locus YHR205W, strain SCH9, stronger effect = lower value
[30] = locus YIL147C, strain SLN1, stronger effect = lower value
[31] = locus YJL095W, strain BCK1, stronger effect = lower value
[32] = locus YJL128C, strain PBS2, stronger effect = lower value
[33] = locus YJL157C, strain FAR1, stronger effect = lower value
[34] = locus YJR016C, strain ILV3, stronger effect = lower value
[35] = locus YJR066W, strain TOR1 (second series), stronger effect = lower value
[36] = locus YJR066W, strain TOR1, stronger effect = lower value
[37] = locus YKL048C, strain ELM1, stronger effect = lower value
[38] = locus YKL067W, strain YNK1, stronger effect = lower value
[39] = locus YKL101W, strain HSL1, stronger effect = lower value
[40] = locus YKL193C, strain SDS22, stronger effect = lower value
[41] = locus YKL203C, strain TOR2, stronger effect = lower value
[42] = locus YLR113W, strain HOG1, stronger effect = lower value
[43] = locus YLR133W, strain CKI1, stronger effect = lower value
[44] = locus YLR403W, strain SFP1, stronger effect = lower value
[45] = locus YML070W, strain DAK1, stronger effect = lower value
[46] = locus YMR001C, strain CDC5, stronger effect = lower value
[47] = locus YMR205C, strain PFK2 (second series), stronger effect = lower value
[48] = locus YMR277W, strain FCP1, stronger effect = lower value
[49] = locus YNL006W, strain LST8, stronger effect = lower value
[50] = locus YNL020C, strain ARK1, stronger effect = lower value
[51] = locus YNL161W, strain CBK1, stronger effect = lower value
[52] = locus YNL183C, strain NPR1, stronger effect = lower value
[53] = locus YNL207W, strain RIO2, stronger effect = lower value
[54] = locus YNL222W, strain SSU72, stronger effect = lower value
[55] = locus YNL307C, strain MCK1 (second series), stronger effect = lower value
[56] = locus YOL078W, strain AVO1, stronger effect = lower value
[57] = locus YOL136C, strain PFK27, stronger effect = lower value
[58] = locus YOR061W, strain CKA2, stronger effect = lower value
[59] = locus YOR119C, strain RIO1, stronger effect = lower value
[60] = locus YOR231W, strain MKK1, stronger effect = lower value
[61] = locus YOR329C, strain SCD5, stronger effect = lower value
[62] = locus YPL031C, strain PHO85, stronger effect = lower value
[63] = locus YPL153C, strain RAD53, stronger effect = lower value
[64] = locus YPL204W, strain HRR25, stronger effect = lower value
[65] = locus YPL209C, strain IPL1, stronger effect = lower value
[66] = locus YPL256C, strain CLN2, stronger effect = lower value
[67] = locus YPR025C, strain CCL1, stronger effect = lower value
[68] = locus YPR106W, strain ISR1, stronger effect = lower value
[69] = locus YPR111W, strain DBF20, stronger effect = lower value
[70] = strain NNK1, stronger effect = lower value
[71] = strain TSCII, stronger effect = lower value

COc1ccc(/C=C2\CSc3ccc(F)cc3C2=O)cc1
normalized growth [1]: 0.955
normalized growth [2]: 0.96
normalized growth [3]: 0.951
normalized growth [4]: 0.971
normalized growth [5]: 0.961
normalized growth [6]: 0.966
normalized growth [7]: 0.931
normalized growth [8]: 0.968
normalized growth [9]: 0.955
normalized growth [10]: 0.947
normalized growth [11]: 0.932
normalized growth [12]: 0.977
normalized growth [13]: 0.953
normalized growth [14]: 0.965
normalized growth [15]: 0.916
normalized growth [16]: 0.896
normalized growth [17]: 0.916
normalized growth [18]: 0.934
normalized growth [19]: 0.947
normalized growth [20]: 0.96
normalized growth [21]: 0.953
normalized growth [22]: 0.93
normalized growth [23]: 0.917
normalized growth [24]: 0.939
normalized growth [25]: 0.925
normalized growth [26]: 0.771 (active)
normalized growth [27]: 0.909
normalized growth [28]: 0.949
normalized growth [29]: 0.899
normalized growth [30]: 0.969
normalized growth [31]: 0.9
normalized growth [32]: 0.91
normalized growth [33]: 0.927
normalized growth [34]: 0.973
normalized growth [35]: 0.909
normalized growth [36]: 0.874
normalized growth [37]: 0.949
normalized growth [38]: 0.911
normalized growth [39]: 0.927
normalized growth [40]: 0.941
normalized growth [41]: 1.01
normalized growth [42]: 0.763 (active)
normalized growth [43]: 0.949
normalized growth [44]: 0.928
normalized growth [45]: 0.91
normalized growth [46]: 0.952
normalized growth [47]: 0.942
normalized growth [48]: 0.929
normalized growth [49]: 0.967
normalized growth [50]: 0.955
normalized growth [51]: 0.951
normalized growth [52]: 0.935
normalized growth [53]: 0.969
normalized growth [54]: 0.952
normalized growth [55]: 0.927
normalized growth [56]: 0.94
normalized growth [57]: 0.902
normalized growth [58]: 0.933
normalized growth [59]: 0.95
normalized growth [60]: 0.879
normalized growth [61]: 0.964
normalized growth [62]: 0.914
normalized growth [63]: 0.929
normalized growth [64]: 0.912
normalized growth [65]: 0.959
normalized growth [66]: 0.87
normalized growth [67]: 0.958
normalized growth [68]: 0.962
normalized growth [69]: 0.938
normalized growth [70]: 0.962
normalized growth [71]: 0.946

CC1=C(CC(=O)O)c2cc(F)ccc2/C1=C\c1ccc(S(C)(=O)=O)cc1
normalized growth (locus YAL013W, strain DEP1, stronger effect = lower value): 1.02
normalized growth (locus YAL040C, strain CLN3, stronger effect = lower value): 0.996
normalized growth (locus YCL061C, strain MRC1 (second series), stronger effect = lower value): 0.99
normalized growth (locus YDR150W, strain NUM1, stronger effect = lower value): 0.989
normalized growth (locus YDR363W, strain ESC2, stronger effect = lower value): 1.02
normalized growth (locus YER002W, strain NOP16, stronger effect = lower value): 1
normalized growth (locus YGR229C, strain SMI1, stronger effect = lower value): 1.04
normalized growth (locus YMR307W, strain GAS1, stronger effect = lower value): 0.946
normalized growth (locus YNL153C, strain GIM3, stronger effect = lower value): 0.982
normalized growth (locus YNL175C, strain NOP13, stronger effect = lower value): 0.98
normalized growth (locus YNL197C, strain WHI3, stronger effect = lower value): 0.979
normalized growth (locus YNL224C, strain SQS1, stronger effect = lower value): 0.99
normalized growth (locus YNL322C, strain KRE1, stronger effect = lower value): 1
normalized growth (locus YOR083W, strain WHI5 (second series), stronger effect = lower value): 0.973
normalized growth (locus YPL055C, strain LGE1, stronger effect = lower value): 1.05

Cc1ccc(/C=C2\CSc3ccc(F)cc3C2=O)cc1
normalized growth [1]: 0.942
normalized growth [2]: 0.955
normalized growth [3]: 0.953
normalized growth [4]: 0.953
normalized growth [5]: 0.959
normalized growth [6]: 0.958
normalized growth [7]: 0.932
normalized growth [8]: 0.971
normalized growth [9]: 0.93
normalized growth [10]: 0.937
normalized growth [11]: 0.892
normalized growth [12]: 0.972
normalized growth [13]: 0.94
normalized growth [14]: 0.952
normalized growth [15]: 0.892
normalized growth [16]: 0.864
normalized growth [17]: 0.902
normalized growth [18]: 0.904
normalized growth [19]: 0.946
normalized growth [20]: 0.954
normalized growth [21]: 0.934
normalized growth [22]: 0.935
normalized growth [23]: 0.889
normalized growth [24]: 0.91
normalized growth [25]: 0.86
normalized growth [26]: 0.706 (active)
normalized growth [27]: 0.856
normalized growth [28]: 0.915
normalized growth [29]: 0.845
normalized growth [30]: 0.953
normalized growth [31]: 0.859
normalized growth [32]: 0.888
normalized growth [33]: 0.906
normalized growth [34]: 0.956
normalized growth [35]: 0.869
normalized growth [36]: 0.862
normalized growth [37]: 0.92
normalized growth [38]: 0.885
normalized growth [39]: 0.895
normalized growth [40]: 0.938
normalized growth [41]: 0.985
normalized growth [42]: 0.697 (active)
normalized growth [43]: 0.915
normalized growth [44]: 0.898
normalized growth [45]: 0.882
normalized growth [46]: 0.944
normalized growth [47]: 0.911
normalized growth [48]: 0.923
normalized growth [49]: 0.952
normalized growth [50]: 0.915
normalized growth [51]: 0.955
normalized growth [52]: 0.903
normalized growth [53]: 0.945
normalized growth [54]: 0.937
normalized growth [55]: 0.85
normalized growth [56]: 0.945
normalized growth [57]: 0.881
normalized growth [58]: 0.887
normalized growth [59]: 0.932
normalized growth [60]: 0.835
normalized growth [61]: 0.956
normalized growth [62]: 0.896
normalized growth [63]: 0.888
normalized growth [64]: 0.876
normalized growth [65]: 0.952
normalized growth [66]: 0.831 (active)
normalized growth [67]: 0.958
normalized growth [68]: 0.952
normalized growth [69]: 0.916
normalized growth [70]: 0.946
normalized growth [71]: 0.942
